An excerpt weighted towards active compounds, which were near 10% of everything screened.
12-hLO inh: blocks human 12-lipoxygenase activity | AID 1452 | P18054 | purified 12-hLO, xylenol orange hydroperoxide absorbance | 0.12% of 150,000 active | Potency, µM (highest dose often 57.1 µM), without a hit: top-dose activity change, negative = inhibition, hits mostly inhibitors; active means well fitted inhibition curve with a large enough effect; inconclusive means small, poorly fitted or top-dose-only effect; further: potency means the concentration at half of the fitted maximal effect; nearly all actives have a fitted effect of over 55% in size
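150 nM 12hLO, 25 mM Hepes pH 7.0 + 0.01% Triton X-100; cpd preinc 15 min RT; 40 uM arachidonic acid, 30 min RT; Fe-XO 30 min; A573/A405 ratio as read-out.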
Lamin A splicing: modulators of lamin A splicing | AID 1487 | Potency, µM (series often up to 46.1 µM), without a hit: at the top dose ratio change, negative = inhibition, usual class: inhibitors | HeLa LMNA splicing GFP/RFP minigene ratio, 48 h | 0.01% of 200,000 active; active means well fitted inhibition curve with a large enough effect in the signal ratio, with a control signal flat, not every such curve was filed as active; inconclusive means small, poorly fitted or top-dose-only effect, or effect the other way, or a change in a side signal; the % refers to the signal ratio; further: potency means the concentration at half of the fitted maximal effect
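S3 HeLa cells stably expressing lamin A-EGFP splicing minigene plus DsRed2, 600 cells/well, 48 h compound exposure at 37C. Laser-scanning cytometry; analysed as GFP (500-530 nm)/RFP (575-640 nm) total intensity ratio; 0.5% DMSO vehicle.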
PNC assembly inh: inhibitors of perinucleolar compartment assembly | PC3M PTB-GFP, PNC prevalence imaging, 16 h; active compounds read low | activity change (PNC), negative = inhibition, % at 10 µM | AID 2417 | 3.1% of 140,000 active;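 active means readout at or below -70, meaning at least 70% loss of cells showing the perinucleolar compartment, a nuclear body marking cancer cells; inconclusive means readout between -30 and a set limit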;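 further: plate controls were DMSO wells for no effect and camptothecin positive control wells for full effect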
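Read-out is percentage of cells bearing a perinucleolar compartment, from automated 20x imaging of fixed, Hoechst-stained PC3M PTB-GFP cells. Cells were seeded 4 h, then exposed 16 h to compound (23 nl of library stock) in duplicate plates.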
HPGD block: inhibitors of human 15-hydroxyprostaglandin dehydrogenase (HPGD). P15428. purified HPGD, NADH fluorescence kinetic, PGE2 substrate. Potency, µM, for the others: at the top dose activity change, negative = inhibition, actives largely listed as inhibitors. 4.3% of 150,000 active; further: potency means the concentration at half of the fitted maximal effect
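NADH formation kinetics: reaction with 30 uM PGE2 and 1 mM NAD+ (final), 20 nM enzyme, Tris-HCl pH 8 with Tween 20, after 15 min compound preincubation at room temperature. Fluorescence change, last versus first of five reads.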
ALDH1A1 inh: blocks purified human ALDH1A1 activity; Potency, µM (series often up to 75.3 µM), for inactives: at the top dose activity, negative = inhibition, most hits filed as inhibitors; Purified ALDH1A1, NADH fluorescence, propionaldehyde substrate; P00352; 7.3% of 220,000 active;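 further: potency means the concentration at half of the fitted maximal effect; plate controls were no enzyme wells and a reference inhibitor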
Target sequence (P00352 whole entry, looked up): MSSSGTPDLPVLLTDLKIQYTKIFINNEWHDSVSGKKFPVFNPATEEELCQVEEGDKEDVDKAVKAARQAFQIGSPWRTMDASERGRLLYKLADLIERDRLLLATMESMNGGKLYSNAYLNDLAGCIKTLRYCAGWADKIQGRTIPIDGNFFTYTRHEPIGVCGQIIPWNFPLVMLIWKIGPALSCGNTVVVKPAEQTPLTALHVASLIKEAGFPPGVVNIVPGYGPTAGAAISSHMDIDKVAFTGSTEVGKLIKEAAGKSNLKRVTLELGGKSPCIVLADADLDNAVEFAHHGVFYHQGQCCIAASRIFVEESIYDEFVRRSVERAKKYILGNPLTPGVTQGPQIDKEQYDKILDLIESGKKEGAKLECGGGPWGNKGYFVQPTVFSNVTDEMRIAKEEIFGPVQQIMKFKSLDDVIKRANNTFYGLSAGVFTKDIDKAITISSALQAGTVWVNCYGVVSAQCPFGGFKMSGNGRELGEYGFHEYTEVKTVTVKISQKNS
* = called active by the depositor; ? = inconclusive; . = no result shown; [ ] = another dose, or the depositor's remark. Unless noted, the call rests on the fitted dose curve; in most records, active means well fitted inhibition curve with a large enough effect (not every such curve was filed as active); inconclusive means small, poorly fitted or top-dose-only effect, or another doubt; inactive means no such curve, though single readings can be large or run the other way. Unless noted, on the % scale 0 is the no-effect control and ±100 the full control effect.

SMILES	12-hLO inh	Lamin A splicing	PNC assembly inh	HPGD block	ALDH1A1 inh
CCOC(=O)c1c(N)sc2c1CCN(Cc1ccccc1)C2	1%[0.00818 µM]	?	.	-25%	-14%
N[C@H](Cc1cccc(-c2ccccc2CP(=O)(O)O)c1)C(=O)O	-4%	.	.	.	.
CCn1c(SCC(=O)c2ccc(F)cc2)nnc1-c1ccoc1C	-8%	9%	?	?	22µM*
CCCCCCCC1=Cc2ccccc2C(CC(=O)c2ccccc2)N1C(=O)OC (configuration not stated)	-2%[11.4 µM]	-4%[9.22 µM]	.	-11%	1%[13.5 µM]
COc1ccc(NC(=O)CSc2ccccc2)c(OC)c1	6%	-5%	-81*	-28%	4%
CC(C)C[C@@H](CC(=O)N[C@@H](CCC(=O)O)CC(=O)O)NC(=O)[C@@H]1CCCC[C@H]1NC(=O)C[C@H](CCCN)NC(=O)C[C@H](CO)NC(=O)[C@@H]1CCCC[C@H]1N	-2%	.	.	-2%	-3%
COc1ccc(-c2nc3n(c(=O)c2C#N)CCS3)cc1	.	.	.	.	2%
Cc1ccc(NC(=O)CNC2CCS(=O)(=O)C2)cc1C (configuration not stated)	.	.	.	.	16µM*
Cn1c(SCC#N)nnc1-c1ccc2c(c1)OCO2	3%	-11%	-119*	-5%	-9%
Cc1ccccc1C1CC(=O)Oc2ccc(O)cc21 (configuration not stated)	-3%[0.00818 µM]	.	.	28µM*	20µM*
COc1ccc(NC(=O)Nc2ccccc2F)c(C)c1	.	.	.	.	-4%
Cc1ccc(C)n1-c1ccc(C(=O)NCC2CCCO2)cc1 (configuration not stated)	1%	?	6	8.9µM*	-10%
Cc1ccc(NC(=O)c2sc3ncnc(N(C)C4CCCCC4)c3c2C)c(C)c1	.	1%[46 µM]	.	.	.
N#CC1=C2SCN(Cc3ccco3)CN2C(=O)CC1c1c(F)cccc1Cl (configuration not stated)	-7%	0%	18	18µM*	8.9µM*
Cc1ccc(CCNS(=O)(=O)c2ccc(C)cc2)cc1	-17%	4%	?	-6%	?
COC1=C(Nc2ccc(O)cc2)C(=O)c2ccccc2C1=O	-6%	?	27	28µM*	18µM*
CCOc1ccc(-n2ccnc2SCC(=O)Nc2nc3ccc(C)cc3s2)cc1	.	7%[46 µM]	.	.	.
COc1ccc(-n2c(=S)[nH]c3cc(C(=O)NCCCN4CCCC4=O)ccc3c2=O)cc1	-1%	2%	-3	-9%	18µM*
Cc1ccccc1OCC(=O)N/N=C/c1ccc(Sc2nc3ccccc3s2)o1	-2%	-10%	18	-18%	-5%
O=C(O)CC/C(=C\c1ccccc1[N+](=O)[O-])c1nc2ccccc2s1	.	1%[46 µM]	.	.	-2%
COc1cc(NC(=O)c2cc(C(C)C)on2)c(OC)cc1Cl	6%	-4%	?	?	7.9µM*
CCn1c(SCC(=O)NCCc2ccccc2)nnc1-c1cccs1	-2%	1%	33	28µM*	-5%
Cc1onc(-c2c(F)cccc2Cl)c1C(=O)NC(=S)NC1CCSC1=O (configuration not stated)	2%	3%	37	?	10µM*
CC1CCN(C(=O)c2cc(-c3ccccc3O)on2)CC1	-8%	-13%	?	14µM*	14µM*
CCOC(=O)C1=C(NC#N)OC(C)=C(C)C1c1ccc(O)cc1 (configuration not stated)	0%	-8%	?	-29%	22µM*
SMILES	12-hLO inh	Lamin A splicing	PNC assembly inh	HPGD block	ALDH1A1 inh
Cc1ccc(CNC(=O)Cn2c(=O)cc(C)c3c(C)nn(-c4cccc(F)c4)c32)cc1	.	6%[46 µM]	.	.	.
CC1CN(C)C(c2ccccc2)C(C)C12NC(=O)NC2=O (configuration not stated)	-11%	?	8	-13%	7.1µM*
COc1ccc(/C=N/n2cnc3c([nH]c4ccccc43)c2=O)cc1COc1ccccn1	.	.	.	.	-4%
COc1ccc(COC(=O)N/N=C2/C[C@@H](O)[C@@H](O)[C@@H]3[C@@H]4C(=O)N(C(C)(C)C)C(=O)[C@H]4CC[C@H]23)cc1	.	.	.	.	2%[13.5 µM]
CCOCCCNC(=O)c1ccc(NC(=O)N2CCCCc3ccccc32)cc1	.	3%[46 µM]	.	.	.
Cc1ccc(-c2noc(C3CCN(S(=O)(=O)c4ccc5c(c4)OCCO5)CC3)n2)o1	-3%	?	-1	-3%	28µM*
COc1ccc(Cn2ccc3nc(C)c(C(=O)N4CCN(c5ccc(OC)cc5)CC4)cc3c2=O)cc1	.	3%[46 µM]	.	.	.
COC(=O)C1=C(C)OC(N)=C(C#N)C1c1ccco1 (configuration not stated)	-2%	-5%	?	-10%	-10%
COC(=O)C1=C(C(=O)OC)[C@@H]2N(C)c3ccc(OC)cc3[C@@]23C[C@@H](C(=O)OC)N(S(=O)(=O)c2ccc(C#N)cc2)C3=N1	-7%[11.4 µM]	-1%[9.22 µM]	.	1%	4%[13.5 µM]
CN(C)c1ccc(C=Nc2ccccc2)cc1	3%	16%	-12	-16%	0.89µM*
COc1ccc(CSc2n[nH]c(C)n2)cc1[N+](=O)[O-]	-7%	-9%	-16	-27%	10µM*
COc1ccc(OC)c(N=CC2=C(O)CC(C)(C)CC2=O)c1	-5%	6%	-29	-20%	13µM*
O=C(CSc1ccc(-c2ccc(F)cc2)nn1)N1CCOCC1	.	.	.	.	0%
COc1ccc(S(=O)(=O)NC(C)C(=O)Nc2cccc(C(C)=O)c2)cc1 (configuration not stated)	-2%	2%	-112*	-10%	-13%
O=[N+]([O-])c1cc(-c2ncccn2)c([N+](=O)[O-])s1	-3%	-27%	42	28µM*	2.2µM*
COc1ccc(N2C(=O)C3C4C=CC(CC4)C3C2=O)c([N+](=O)[O-])c1 (configuration not stated)	-3%	-2%	-18	-20%	?
O=c1cnc2cnc(Oc3ccccc3)nc2n1Cc1cccs1	3%	.	.	-12%	?
COc1ccc(CNC(=O)CSc2nnnn2Cc2ccccc2)cc1	-6%	?	19	-3%	?
COc1ccc(C(=O)Nc2ccc(C3(C#N)CCCC3)cc2)cc1	.	?	.	.	1.3µM*
Cn1cnc(S(=O)(=O)N2CCC(C(=O)NCc3ccc(Cl)cc3)CC2)c1	.	11%[46 µM]	.	.	.
S=C(c1ccc(-c2ccc(Cl)cc2Cl)o1)N1CCCC1	.	.	.	.	4µM*
CN(C)CCCN1C(=O)C2CCc3[nH]c4ccccc4c3C2C1=O (configuration not stated)	.	.	.	.	1%
CN(C)c1ccc(Nc2nc(N)c([N+](=O)[O-])c(N3CCOCC3)n2)cc1	0%	-18%	?	-10%	-42%
NC[C@H]1O[C@@H](n2cnc3c(=O)[nH]c(N)nc32)[C@@H](O)[C@@H]1O	-8%[11.4 µM]	.	.	-7%	3%[13.5 µM]
COc1ccc(S(=O)(=O)N2CCC(C(=O)N3CCCCCC3)CC2)cc1	-4%	-5%	12	16µM*	?
Cc1cc(C)nc(-n2ncc3c2CC(c2ccc(F)cc2)CC3=O)n1 (configuration not stated)	.	.	.	.	-5%
CC(C)NC(=O)N1CCCC2(CCN(C(=O)c3cccc(F)c3)CC2)C1	0%	.	.	-3%	15%
CCCCCC(=O)NC(=S)Nc1ccc(N2CCCCC2)c(Cl)c1	-8%	2%	29	.	8%
COc1cccc(CNC(=O)CSC2=Nc3ccccc3N=C(c3ccc(F)cc3)C2)c1	.	-22%[46 µM]	.	.	.
